RMI-FANCM inh: disruptors of RMI1/RMI2 association with MM2 peptide – biochemical, fluorescence polarization, human, primary screen; RMI core complex with F-MM2 peptide; stronger effect = lower value; RMI core complex (RMI1/RMI2) binding to FANCM MM2 peptide, human; FP signal (polarization) at 33 µM; hit rate 0.58% among 70,000; in the data active = FP signal below about 40
An asterisk follows results filed as active; ! = not active in a repeat. The sample as a whole holds a higher share of hits than the screen did.

SMILES	RMI-FANCM inh
O=C(CC1NCCN(Cc2ccccc2)C1=O)N/N=C\c1cc(Cl)cc(Cl)c1O (stereo unspecified)	35*!
CC(=O)O[C@H]1C[C@@H]2CC[C@@H]3[C@H](CC[C@@]4(C)[C@H]3C[C@H]([N+]3(C)CCCCC3)[C@@H]4OC(C)=O)[C@@]2(C)C[C@@H]1[N+]1(C)CCCCC1	56
C=CCOC(=O)C(C#N)c1nc2ccccc2nc1N1CCN(c2ccccc2)CC1 (stereo unspecified)	29*
CC(=O)OCC(=O)[C@@]1(O)CC[C@H]2[C@@H]3CCC4=CC(=O)CC[C@]4(C)[C@H]3C(=O)C[C@@]21C	58
Cc1nc(-c2ccccn2)n[nH]1	63
CC1O[C@@H](Oc2c(-c3ccc(O)c(O)c3)oc3cc(O)cc(O)c3c2=O)[C@H](O)[C@H](O)[C@H]1O (stereo partly specified)	58
CCOCCn1c(=NC(C)=O)sc2cc(Br)ccc21	63
CN(C)c1ccc(-c2nc3ccccc3c(=O)[nH]2)c(Cl)c1	51
CCOC(=O)N1CCc2c(sc(NC(=O)CS(=O)(=O)c3ccc(C)cc3)c2C(N)=O)C1	63
Cn1cccc1CN1CCS(=O)(=O)CC1	54
O=C(NCC1CCN(Cc2ccco2)CC1)c1ccccc1C(F)(F)F	74
O=C1OC(=O)c2ccc(Br)c3cccc1c23	56
CNC(=O)Cc1csc(Nc2ccc(OC(F)(F)F)cc2)n1	61
O=[N+]([O-])c1cccc(/C=N\Nc2nc(-c3ccc(Cl)c(Cl)c3)cs2)c1	58
Cc1ccc(C)n1CCNc1ccc(C(F)(F)F)cc1[N+](=O)[O-]	51
NC(=O)N1c2ccccc2CC(=O)c2ccccc21	-8*!
CCN(c1ccccc1)S(=O)(=O)c1ccc(C(=O)N(CCCN(C)C)c2nc3cc4c(cc3s2)OCO4)cc1	135
O=C1c2ccc3ccccc3c2-c2cccc3cccc1c23	-54
C(=N/Nc1nc2ccccc2s1)/c1ccco1	61
Cc1ccc(C=Nc2sc(C)c(C)c2C#N)s1	62
NC(=O)/C=C/c1ccco1	53
N#C/C(=C\c1cn[nH]c1-c1ccccc1)c1nc2ccccc2s1	68
Cc1cc(-c2nnc(NC(=O)COc3ccccc3)o2)nn1C	72
COc1cccc(-c2noc(CSc3nc4ccccc4c(=O)n3Cc3ccco3)n2)c1OC	101
Cc1cccc(C)c1NC(=O)C(=O)NCC1CCN(C2CCCC2)CC1	76
SMILES	RMI-FANCM inh
COC(=O)c1sc2ccccc2c1NC(=O)c1cc(Cl)sc1Cl	30*
CCOC(=O)CNC(=S)NN(C)C	52
CCN1CCc2c(sc(NC(=O)CS(=O)(=O)c3ccc(F)cc3)c2C(N)=O)C1	13*
CCN1CCCc2cc(CCNC(=O)C(=O)NCCN3CCOCC3)ccc21	69
Oc1c(Cl)cc(Cl)cc1C=Nc1ccc2n[nH]nc2c1	25*
CCCN1CCCc2cc(CCNS(=O)(=O)c3ccc(OC)c(F)c3)ccc21	192
C[C@]12CCC(=O)C=C1CCC1C2C(=O)C[C@@]2(C)C1CC[C@]2(O)C(=O)CO (stereo partly specified)	-7*
CC(/C=C1\SC(=O)NC1=S)=C\c1ccccc1	36
CC(C)(C)n1nc2c(c1NC(=O)C(=O)NCCCO)CSC2	51
Clc1cccc(Nc2ncc(-c3ccc4c(c3)OCCCO4)s2)c1	59
COc1cccc(C(=O)Nc2ccc(-c3nnc(C)o3)cc2)c1OC	65
CC(C)NC(=O)NNC(=O)c1nc(-c2ccccn2)n[nH]1	58
O=C(NCC1CCN(C2CCCC2)CC1)c1cccs1	75
COc1ccccc1-c1c(C)[nH]n2c(=O)cc(C)nc12	61
CCn1ccc(C(=O)Nc2nc3ccc(S(C)(=O)=O)cc3s2)n1	68
COc1ccc(C(Nc2cc(C)on2)c2c(C)[nH]c3ccccc23)cc1OC (stereo unspecified)	58
Cc1ccc2sc(N3CCN(C(=O)C4=COCCO4)CC3)nc2c1C	51
NC(CO)C(=O)NNCc1ccc(O)c(O)c1O (stereo unspecified)	-13*!
N[C@H](CO)C(=O)O	49
Fc1ccc(-c2nc(=S)c3c([nH]2)Oc2ccc(Br)cc2C3)cc1	26*
COc1ccc(NC(=O)CSc2ncc(S(=O)(=O)c3cccs3)c(N)n2)cc1Cl	75
COc1ccc(Cn2cnc3c4ccccc4n(CC(=O)NCc4ccccc4)c3c2=O)cc1	101
COc1ccc(-c2cn3c(C(=O)Nc4cc(C)ccc4C)csc3n2)cc1	72
COc1ccc(N2CCN(CC(O)COC3CC(C)CC(C)(C)C3)CC2)cc1 (stereo unspecified)	58
O=C(Cn1cnc2ccccc21)N1CCOCC1	58
SMILES	RMI-FANCM inh
COc1cc(C(=O)Nc2ccccc2SCCC#N)cc(OC)c1OC	56
N=C(N)c1ccc(OCCCCCOc2ccc(C(=N)N)cc2)cc1	-2*!
COc1cc(O)c2c(=O)c(-c3ccc(O)cc3)coc2c1	51
CC12CCC3(C=C1CCC1C2C(=O)CC2(C)C1CCC21OCCO1)OCCO3 (stereo unspecified)	55
COC(=O)c1ccccc1NC1=CC(=NS(=O)(=O)c2ccc(F)cc2)c2ccccc2C1=O	57
Cc1cc(NS(=O)(=O)c2ccc(F)cc2)ccc1N1CCCC1=O	53
FC(F)(F)c1ccc2c(c1)[nH]c(=S)n2CCc1ccccc1	44
CNN1C(=O)c2cccc3cccc(c23)C1=O	55
Fc1cccc2sc(Nc3nc(-c4cccnc4)cs3)nc12	148
O=C(NC(=S)Nc1cccc(C(F)(F)F)c1)c1ccc(Br)o1	64
Cc1cc(F)ccc1S(=O)(=O)ON1C(=O)c2ccccc2C1=O	27*
CCC(=O)Oc1cccc(N2C(=O)C3CCCCC3C2=O)c1 (stereo unspecified)	53
COc1ccc(CCNC(=O)CN2CCN(Cc3nc4ccccc4[nH]3)CC2)cc1OC	59
COc1cc(-c2nc3ccccc3n2C)cc(OC)c1OC	59
CCCc1ccc(S(=O)(=O)NCCN2CCN(c3ccc(OC)cc3)CC2)cc1	62
COc1cccc2cc(C(=O)Nc3nnc(-c4ccc5c(c4)OCO5)o3)oc12	65
O=c1c(-c2ccccc2)coc2cc(O)cc(O)c12	33*
Cc1cc([N+](=O)[O-])nn1CC(=O)Nc1c(F)cc(F)cc1Br	56
CCOC(=O)N1CCc2c(sc(NC(=O)CCS(=O)(=O)c3ccccc3)c2C(N)=O)C1	69
Cc1csc2nc(-c3ccc(NC(=O)c4ccc5ccccc5c4)cc3)cn12	81
Cc1ccc(C(C)C)cc2c(C)ccc1-2	52
Cc1cc[n+](-c2[nH]c(=O)sc2/C=N\NC(=O)c2ccccc2[O-])cc1	1*
O=C(CSc1nc2ccccc2o1)NCCSCc1ccco1	58
Cc1onc(-c2ccccc2)c1C(=O)NCCNC(=O)c1c(-c2ccccc2)noc1C	-22*
CCCc1cnc(N2CCN(C(=O)c3cc(C)on3)CC2)nc1	54
O=C(c1cn(Cc2ccccc2)nc1OCc1ccccc1)N1CCOCC1	56
CCc1ccccc1NC(=O)/C=C/c1ccccc1Cl	78
Cc1cc(NS(=O)(=O)c2ccc(NC(=O)c3oc4cc(C)c(C)cc4c3C)cc2)nc(C)n1	17*
O=C(Cc1csc(SCc2ccc(Cl)cc2)n1)NCc1ccccn1	54

Compound activity (PubChem BioAssay)
